# IL1B secr inh: inflammasome signaling inhibition, IL-1 beta readout; hit rate 4.7% among 360,000; activity change, % at 57.5 µM; THP-1 LPS/ATP IL-1B secretion, AlphaLISA, 16 h; active compounds read low; in the data active means activity change below about -50%; inconclusive means mostly about -30% to -49%
#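 Secreted IL-1B measured by AlphaLISA bead assay after 16 h compound exposure of THP-1 cells; compounds (final up to 57.5 uM) added 1 h before LPS (250 ng/mL) and ATP (1.25 mM) stimulation; lower signal means less secretion.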
# VP16 counter: inhibits Gal4-VP16 luciferase reporter, ROR gamma counter-screen. Potency, µM (titrated, usually from 53.6 µM), inactives show top-dose activity, negative = inhibition, actives largely listed as inhibitors. Drosophila S2 Gal4-VP16 UAS-luciferase, luminescence, 20 h. AID 2546. hit rate 3.5% among 310,000;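 further: Gal4-VP16 expression switched on by copper sulfate through the metallothionein promoter; potency means the concentration at half of the fitted maximal effect; nearly all actives have a fitted effect of over 50% in size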
# RORgamma inh: blocks mouse ROR gamma transcriptional activity | P51450 | Drosophila S2 Gal4-RORgamma UAS-luciferase reporter, 20 h | Potency, µM (doses to about 53.6 µM), inactives show top-dose activity change, negative = inhibition, usual class: inhibitors | hit rate 5.4% among 310,000 | AID 2551; further: potency means the concentration at half of the fitted maximal effect; nearly all actives have a fitted effect of over 60% in size
# Target sequence (P51450 whole entry, looked up, the tested form may be a part): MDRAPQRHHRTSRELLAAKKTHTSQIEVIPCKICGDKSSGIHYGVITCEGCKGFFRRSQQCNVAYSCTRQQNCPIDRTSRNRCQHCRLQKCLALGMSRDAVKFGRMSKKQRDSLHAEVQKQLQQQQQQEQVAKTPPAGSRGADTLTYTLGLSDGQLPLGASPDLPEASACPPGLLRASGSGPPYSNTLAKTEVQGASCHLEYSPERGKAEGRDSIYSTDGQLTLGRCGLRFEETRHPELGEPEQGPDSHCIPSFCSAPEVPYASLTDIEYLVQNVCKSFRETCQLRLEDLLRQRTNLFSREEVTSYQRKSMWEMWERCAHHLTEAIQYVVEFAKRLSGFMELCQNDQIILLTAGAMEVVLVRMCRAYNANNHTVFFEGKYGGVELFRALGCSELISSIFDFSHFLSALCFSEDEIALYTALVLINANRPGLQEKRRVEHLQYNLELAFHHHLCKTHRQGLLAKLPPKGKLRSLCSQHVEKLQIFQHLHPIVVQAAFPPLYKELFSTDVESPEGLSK
#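 Luminescence from a UAS-regulated Photinus luciferase reporter in stably transfected Drosophila Schneider cells is measured; decreased signal marks ROR gamma inhibition. Fusion expression is induced by 700 uM copper sulfate for 20 hr.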
# TDP1 cell CPT: DT40-hTDP1 cell growth loss with CPT; chicken DT40 Tdp1-/-;hTDP1 cells + 20 nM CPT, ATP luminescence, 48 h; Potency, µM (doses to about 46.2 µM), for the others: top-dose activity change, negative = growth inhibition, most hits filed as inhibitors; hit rate 12% among 420,000; AID 686979; further: potency means the concentration at half of the fitted maximal effect; nearly all actives have a fitted effect of over 55% in size
#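 Cell growth measured by CellTiter-Glo luminescence after a minimum 48 h, 37 C compound exposure with 20 nM CPT in Tdp1-knockout DT40 cells stably expressing hTDP1, seeded 400/well; qHTS titration format.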
# TDP1 cell noCPT: qHTS for Inhibitors of human tyrosyl-DNA phosphodiesterase 1 (TDP1): qHTS in cells in absence of CPT; DT40 Tdp1-/- hTDP1 cells, no CPT, ATP luminescence, 48 h; Potency, µM (doses to about 46.2 µM), for inactives: top-dose activity change, negative = growth inhibition, most hits filed as inhibitors; hit rate 15% among 420,000; AID 686978, 2013; further: potency means the concentration at half of the fitted maximal effect; nearly all actives have a fitted effect of over 55% in size
#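 Growth kinetics read by CellTiter-Glo luminescence after ≥48 hr at 37 °C. Cells: DT40 Tdp1-/- stably carrying human TDP1, 400 per well, compound exposure in the absence of CPT (DMSO vehicle).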
# LDHA block: inhibitors of human lactate dehydrogenase A | purified LDHA, NADH/diaphorase-resazurin fluorescence; active compounds read low | activity change, % (values are at about 110 or 230 µM) | hit rate 0.15% among 480,000 | AID 1347041; in the data active means activity change below about -30%; inconclusive means mostly about -25% to -30%;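 further: plate controls were DMSO wells for no effect and wells without enzyme for full effect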
#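 Human LDH5 at 2 nM final in Tris HCl pH 7.4 with 0.06 mM NADH and 0.2 mM pyruvate, reacted 5 minutes at room temperature. Remaining NADH coupled via diaphorase/resazurin; resorufin fluorescence read at 0 and 20 minutes, normalized to enzyme-free and DMSO wells.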
# Starred values were filed as active, the others as inactive; ? = inconclusive; . = not tested or not shown; [ ] = dose if it differs, or a comment. Compounds with a hit are over-represented: about 18% of the library has one in this group of screens. Unless noted, the call rests on the fitted dose curve; in most records, active means well fitted curve in the direction sought with a large enough effect; inconclusive means small, poorly fitted or top-dose-only effect, or another doubt; inactive means no such curve, though single readings can be large; an effect the other way counts as inactive or inconclusive. Unless noted, on the % scale 0 is the no-effect control and ±100 the full control effect.
SMILES,IL1B secr inh,VP16 counter,RORgamma inh,TDP1 cell CPT,TDP1 cell noCPT,LDHA block
CCOc1ccc(NS(=O)(=O)c2ccc(C(=O)N(C)Cc3cccc(OC)c3OC)cc2)cc1,-0.5,?,?,14.6µM*,14.6µM*,-1.4
CCOCC(=O)Nc1cc(S(=O)(=O)N2CCOCC2)ccc1N1CCCCC1,8.2,-19.2%,9.3%,14.6µM*,16.4µM*,-7.8
O=C(COc1ccc(F)cc1)Nc1nc(-c2ccccn2)cs1,21.3,.,.,7.31µM*,7.31µM*,-0.4
Cc1ccc2oc(C(=O)Nc3cc(C)on3)c(C)c2c1,-8.2,.,.,-6.7%,5.8µM*,-2.3
COc1ccccc1NC(=O)Cn1c(=O)oc2ccccc21,-2.4,17.4%,7.6%,2.91µM*,2.91µM*,-13.1
COc1cc2c(cc1OC)C(C)N(C(=O)c1sccc1C)CC2 (stereo not given),?,1.0%,?,?,-16.2%,0.5
O=C(O)c1cccc(CSc2cc(Cl)ccc2Cl)c1,.,.,.,.,.,2.2
Cc1ccc(-c2ccc3c(N)c(C(=O)Nc4cccc(C)c4)sc3n2)cc1,.,.,.,.,.,5.7
Nc1nc(SCc2noc(-c3ccccc3)n2)n[nH]1,.,.,.,.,.,-2.1
COc1cccc(/C=N/NC(=O)CN2CC(c3ccccc3)CC2=O)c1O (stereo not given),92.2,1.26µM*,0.562µM*,?,18.4µM*,10.5
Cc1cc([N+](=O)[O-])nn1CC(=O)NNC(=S)Nc1ccc(Cl)cc1,0.0,?,15.8µM*,-5.8%,-4.2%,-3.2
Cc1cc2ccccc2n1CC(=O)N1CCC(C(=O)O)CC1,.,.,.,.,.,-3.5
COc1ccc(NC(=O)CN(C)C(=O)c2ccccc2CCc2ccccc2)cc1,-52.2*,.,.,-20.7%,-24.5%,-6.1
CCCCC(=O)Nc1cccc(C(=O)OCc2cc(=O)n3nc(CCCC)sc3n2)c1,.,.,.,.,.,0.2
COc1ccccc1CCCNC(=O)C1CCC(=O)N(CCc2ccc(Cl)cc2)C1 (stereo not given),-51.3*,-11.9%,?,18.4µM*,23.1µM*,-9.2
Cc1cc(C)n2nc(SCc3c(F)cccc3Cl)nc2n1,-5.0,-20.7%,11.3%,?,25.9µM*,-1.6
CCCCN(CC)Cc1ccc(CNC(=S)Nc2cccc(F)c2)o1,-15.9,?,1.4%,?,23.1µM*,0.4
CC(=O)N(C)c1cc([N+](=O)[O-])ccc1OCc1ccccc1,6.1,.,.,-9.4%,-22.0%,-2.4
CC(O)CNc1nc2c(c(=O)n(C)c(=O)n2C)n1Cc1ccc(Cl)c(Cl)c1 (stereo not given),.,.,.,.,.,-0.1
O=C(NCCCO)/C(=C/c1ccc(-c2cccc([N+](=O)[O-])c2)o1)NC(=O)c1ccccc1,-16.9,-5.2%,5.7%,-0.2%,-25.3%,-9.4
CCC(CC)NC(=O)c1ccc(C)c(C)c1,.,.,.,.,.,3.1
O=C/C(=C\Nc1ccc(S(=O)(=O)CCO)cc1)c1nc2cc(Cl)ccc2o1,0.0,-15.1%,8.91µM*,-5.3%,-19.8%,-0.5
O=c1[nH]c(=O)n(CCc2ccccc2)c2nccc(-c3ccccc3Cl)c12,.,.,.,.,.,-6.3
Cc1c(C(=O)Nc2nonc2-c2ccccc2)oc2ccc(F)cc12,.,.,.,.,.,-0.7
COc1ccc(CC(=O)NCC(=O)N/N=C/c2c[nH]c3ccccc23)cc1,-7.6,0.7%,-22.7%,2.4%,2.0%,-1.3
SMILES,IL1B secr inh,VP16 counter,RORgamma inh,TDP1 cell CPT,TDP1 cell noCPT,LDHA block
Cc1ccc(Nc2nc(NC3CCCC3)nc3c2cnn3C)cc1C,.,.,.,.,.,11.3
Cc1cc(C)n(-c2nc(C)c(C)c(=O)n2CC(=O)Nc2ccc(OC(F)(F)F)cc2)n1,.,.,.,14.6µM*,18.4µM*,-0.4
Cc1ccc(-c2cc(-c3cccc(F)c3)n[nH]2)c(O)c1,-11.9,10µM*,11.2µM*,-9.8%,?,-6.6
N#Cc1ccc(-c2ccc(OCC(O)CN3CCCCC3)cc2)cc1 (stereo not given),?,-0.9%,-7.8%,23.1µM*,?,-5.0
Cc1cc[n+](CCC2CCCCC2)c2ccccc12,.,.,.,1.26µM*,0.891µM*,.
CCCCCOc1ccc(C(O)C(CN2CCOCC2)c2ccccc2)cc1 (stereo not given),-61.8*,7.4%,25.2%,?,?,-5.9
Cc1ccc2c(c1)CN(CCNC(=O)c1c(-c3ccccc3)noc1C)CC(C)O2 (stereo not given),.,.,.,4.6%[9.04 µM],-11.3%,.
CC(OC(=O)c1nsc(Cl)c1Cl)C(=O)NC1CCCCC1 (stereo not given),16.3,5.7%,-7.3%,-9.6%,-1.0%,-3.6
CS(=O)c1ccccc1-c1nc(-c2cc(C(F)(F)F)cc(C(F)(F)F)c2)no1 (stereo not given),5.7,3.2%,-3.9%,10.3µM*,13µM*,4.3
COc1c(OC)c(O)c2c(=O)cc(-c3c(O)cccc3O)oc2c1OC,-20.1,2.2%,?,?,?,15.9
Nc1ccn([C@H]2CC[C@@H](CO)O2)c(=O)n1,2.4,5.9%,-0.7%,7.5µM*,10.6µM*,-6.3
Fc1ccccc1C(NCCc1ccc(Cl)cc1)c1nnc(-c2ccccc2)o1 (stereo not given),.,.,.,18.4µM*,?,-6.7
Cc1nn(C)c(C)c1C1Nc2ccccc2C(=O)N1O (stereo not given),28.8,-0.8%,?,-29.8%,-8.2%,1.8
C=CCNC(=O)NC(=O)Cn1ccnc1,.,.,.,.,.,9.9
O=C(/C=C/c1ccc(F)cc1)NC(=S)NNC(=O)[C@H]1C[C@@H]1c1ccccc1,18.3,-7.5%,?,?,23.1µM*,-10.3
CCCc1sc(C(=O)N2CCCCC2C)cc1Br (stereo not given),.,.,.,.,.,2.1
N#Cc1cn(CC(=O)N2CCCc3ccccc32)c2ccccc12,0.0,-6.3%,12.3%,-9.1%,-5.1%,-3.6
c1ccc2[nH]ccc2c1,.,-1.8%,9.0%,-16.7%,-9.0%,.
COC1=CC(=O)C(C(=O)c2ccccc2)=CC1=O,.,-20.1%,-29.7%,?,5.8µM*,.
Cc1cnc(NC(=O)Cc2cnc(-c3ccccc3F)s2)s1,.,.,.,.,.,1.7
O=C(c1cc(Cl)ccc1O)N1CCN(S(=O)(=O)c2ccccc2)CC1,.,.,.,.,.,0.0
